Nine compounds from PubChem BioAssay (EPA / NIEHS) can be followed below.

In general, AC50 refers to the midpoint of the concentration-response curve, whichever way the signal moves.

Results filed as inconclusive are left out. The source made the active and inactive calls. The calls were made as follows, unless noted: active = hit-call score of the fitted dose curve at least 0.9, where 1 is the maximum; inactive = score below 0.9.

The nature of test [1]: ATG_NFI_CIS: Attagene CIS-FACTORIAL HepG2 Assay for human Nuclear Factor I (NFI) (AID 2282989). To be noted: HepG2 cis-regulatory reporter, NFI response element transcription; actives raise or lower the signal. The method, boiled down:
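After transient transfection of HepG2 with cis-promoter reporter constructs and 24 h dosing, RNA is reverse-transcribed, amplified, 6-FAM end-labelled and HpaI-digested before capillary analysis. Bidirectional curve fitting against DMSO.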

Test [2] concerns the target Myc proto-oncogene protein (Homo sapiens) (UniProt P01106). Briefly: ATG_Myc_CIS: Attagene CIS-FACTORIAL HepG2 Assay for human Myelocytomatosis (Myc) Proto-Oncogene Transcription Factor (AID 2282990). The following applies: HepG2, Attagene cis-reporter transcription factor activity; actives raise or lower the signal. The method, boiled down:
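Fluorescence intensity of reporter-specific cDNA fragments, separated by capillary electrophoresis, gives the signal. Transfected HepG2 cells carrying cis-promoter reporter constructs are incubated with compound for 24 h; DMSO serves as baseline.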

The nature of test [3]: ATG_NF_kB_CIS: Attagene CIS-FACTORIAL HepG2 Assay for human Nuclear Factor Kappa B (NF-kB) (AID 2282991). The following applies: HepG2 Attagene cis-factorial NF-kB reporter mRNA; actives raise or lower the signal. The method, boiled down:
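After 24 h compound incubation, transfected HepG2 cells yield total RNA; reporter cDNA is PCR-amplified, end-labelled with 6-FAM, HpaI-digested and analysed on a genetic analyser. Endogenous factor activity, DMSO-referenced bidirectional fit.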

The nature of test [4]: ATG_NRF2_ARE_CIS: Attagene CIS-FACTORIAL HepG2 Assay for human Nuclear Factor Erythroid 2 Related Factor 2 (NFR2) response to Antioxidant Response Elements (ARE) (AID 2282992). To be noted: HepG2 Attagene ARE/NRF2 reporter, transcription factor activity; actives raise or lower the signal. The method, boiled down:
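Cis-factorial assay: transfected HepG2 reporter library, 24 h dosing, mRNA readout via RT-PCR/CE; DMSO-referenced bidirectional analysis.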

Test [5] can be described thus: ATG_Oct_MLP_CIS: Attagene CIS-FACTORIAL HepG2 Assay for human Octamer-Binding Transcription Factor (Oct) (AID 2282993). The following applies: HepG2 Attagene cis-factorial Oct reporter, mRNA; actives raise or lower the signal. The method, boiled down: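 Cells of the HepG2 line express promoter-controlled reporter sequences whose mRNA levels, after 24 h treatment, are measured by RT-PCR and capillary electrophoresis. Increases and decreases are scored relative to DMSO.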

Test [6] addresses Cellular tumor antigen p53 (Homo sapiens) (UniProt P04637). Briefly: ATG_p53_CIS: Attagene CIS-FACTORIAL HepG2 Assay for human p53 Transcription Factor (AID 2282994). To be noted: HepG2 p53 cis-element reporter, Attagene mRNA; actives raise or lower the signal. In outline: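 Using HepG2 hepatoma cells carrying cis-acting multiplexed reporters, mRNA induction is detected after a 24 h exposure. Gain- and loss-of-signal responses are fitted relative to DMSO-treated cells.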

A short description of test [7]: BSK_3C_TissueFactor: BioMAP Diversity Plus: 3C Assay for Tissue Factor Biomarker Activity (AID 2282997). To be noted: BioMAP 3C HUVEC, tissue factor biomarker readout; actives raise or lower the signal. The method, boiled down:
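Primary human umbilical vein endothelial cells in the 3C system were exposed to test chemical for 24 h, then Tissue Factor measured by ELISA. Activity was fitted bidirectionally against DMSO as negative control and baseline.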

Test [8] can be described thus: BSK_3C_uPAR: BioMAP Diversity Plus: 3C Assay for Urokinase-type plasminogen activator receptor (uPAR) Biomarker Activity (AID 2282998). To be noted: BioMAP 3C HUVEC, uPAR biomarker ELISA; actives raise or lower the signal. In outline:
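Endothelial primary cells of human umbilical vein origin received test chemical; 24 h later uPAR was assayed by ELISA. Fitting was bidirectional, DMSO as negative control.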

Test [9] in a line: BSK_3C_VCAM1: BioMAP Diversity Plus: 3C Assay for Vascular cell adhesion molecule 1 (VCAM1) Biomarker Activity (AID 2282999). The following applies: BioMAP 3C HUVEC, VCAM1 ELISA, cytokine-stimulated; actives raise or lower the signal. The method, boiled down:
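Human umbilical vein endothelial cells (3C system), biomarker read by ELISA 24 h after dosing; bidirectional fit against DMSO baseline. Cytotoxicity tracked by SRB total-protein staining in parallel cultures at biomarker time.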

Test [10] can be described thus: BSK_4H_Eotaxin3: BioMAP Diversity Plus: 4H Assay for Eotaxin 3 Biomarker Activity (AID 2283000).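 As to outcome: CCL26 protein level quantified by ELISA in parallel with SRB cytotoxicity check.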 The following applies: primary human endothelial cells (HUVEC); actives raise or lower the signal. The method, boiled down:
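HUVEC, 24 h post-dose, ELISA for Eotaxin-3/CCL26. Gain or loss of signal fitted bidirectionally vs DMSO baseline.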

Read-out in test [11]: Intercellular Adhesion Molecule 1 (ICAM1), ICAM1 (gene 3383)
Kind of test: BSK_3C_ICAM1: BioMAP Diversity Plus: 3C Assay for Intercellular Adhesion Molecule 1 (ICAM1) Biomarker Activity (AID 2283003). To be noted: primary human endothelial cells (HUVEC); actives raise or lower the signal. The method, boiled down:
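Primary human umbilical vein endothelial cells in the BioMAP 3C system were exposed to chemicals for 24 h, then ICAM-1 was quantified by ELISA. Activity was fitted bidirectionally against the DMSO negative control baseline.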

Test [12] can be described thus: BSK_3C_Proliferation: Cell Proliferation Assessment in the BioMAP Diversity Plus: 3C Assay (AID 2283006).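 As to AC50: potency may reflect either rise or fall in cell number versus DMSO.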 The following applies: primary human endothelial cells (HUVEC). The method, boiled down:
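Human umbilical vein endothelial cells were grown sub-confluent and exposed to chemical for 48 h, then fixed with 10% TCA and stained with 0.1% sulforhodamine B; absorbance at 560 nm gave relative cell number, fitted bidirectionally against DMSO baseline.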

The target in test [13] is Peroxisome proliferator-activated receptor gamma (Homo sapiens) (UniProt P37231). Kind of test: ATG_PPARg_TRANS: Attagene TRANS-FACTORIAL HepG2 Assay for human Peroxisome Proliferator-activated Receptor-gamma (PPARg) (AID 2283007; active = hit-call score of the fitted dose curve at least 0.9, where 1 is the maximum). In outline: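 Liver-derived HepG2 cells expressing an exogenous NR-Gal4 chimera alongside GAL4-UAS reporter genes; 24 h exposure. Fluorescence of reporter RT-PCR products, separated by capillary electrophoresis, gives mRNA induction relative to DMSO.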

Test [14] has as its target Nuclear receptor subfamily 1 group I member 2 (Homo sapiens) (UniProt O75469). Briefly: ATG_PXR_TRANS: Attagene TRANS-FACTORIAL HepG2 Assay for human Pregnane X Receptor (PXR) (AID 2283008; active = hit-call score of the fitted dose curve at least 0.9, where 1 is the maximum). The method, boiled down: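 Fluorescence intensity of FAM-labelled, HpaI-digested reporter amplicons, separated by capillary electrophoresis, quantifies induction. HepG2 cells with PXR-Gal4 trans-reporter system were exposed 24 h; DMSO defines baseline.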

Test [15] has as its target human Peroxisome Proliferator-activated Receptor delta (PPARd), PPARD (gene 5467) (UniProt Q03181). Briefly: ATG_PPARd_TRANS: Attagene TRANS-FACTORIAL HepG2 Assay for human Peroxisome Proliferator-activated Receptor delta (PPARd) (AID 2283002; active = hit-call score of the fitted dose curve at least 0.9, where 1 is the maximum). The method, boiled down: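 Fluorescence from capillary electrophoresis of labelled RT-PCR reporter fragments gives the signal; DMSO sets baseline. Cells: HepG2 transiently carrying GAL4-UAS reporter units plus chimeric nuclear receptor-Gal4 proteins, exposed to chemicals for 24 h.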

Test [16] has as its target human Retinoic Acid Receptor beta (RARb), RARB (gene 5915) (UniProt P10826). Briefly: ATG_RARb_TRANS: Attagene TRANS-FACTORIAL HepG2 Assay for human Retinoic Acid Receptor beta (AID 2283004; active = hit-call score of the fitted dose curve at least 0.9, where 1 is the maximum). The method, boiled down: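 HepG2 cells transiently transfected with multiplexed GAL4-UAS reporter units expressing chimeric NR–Gal4 fusions; 24 h compound exposure. Reporter mRNA quantified by RT-PCR, 6-FAM labelling, HpaI digestion and capillary electrophoresis; gain-of-signal fitted against DMSO baseline.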

The target in test [17] is human Retinoic Acid Receptor gamma (RARg), RARG (gene 5916) (UniProt P13631). Briefly: ATG_RARg_TRANS: Attagene TRANS-FACTORIAL HepG2 Assay for human Retinoic Acid Receptor gamma (RARg) (AID 2283009; active = hit-call score of the fitted dose curve at least 0.9, where 1 is the maximum). In outline: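 HepG2 cells transiently transfected with multiplexed reporter units expressing chimeric RARg-GAL4 and GAL4-UAS-driven reporters; 24 h compound exposure. Reporter mRNA quantified by RT-PCR with fluorescent labelling and capillary electrophoresis; gain-of-signal fitted relative to DMSO baseline.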

For test [18], the target named is human RAR-related Orphan Receptor beta (RORb), RORB (gene 6096) (UniProt Q92753). Kind of test: ATG_RORb_TRANS: Attagene TRANS-FACTORIAL HepG2 Assay for human RAR-related Orphan Receptor beta (RORb) (AID 2283010; active = hit-call score of the fitted dose curve at least 0.9, where 1 is the maximum). The method, boiled down: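 HepG2 cells were transiently transfected with multiplexed GAL4-UAS reporter units expressing chimeric nuclear receptor–GAL4 proteins, then dosed for 24 h. Reporter mRNA was quantified by RT-PCR with fluorescent labelling and capillary electrophoresis; gain of signal was fitted relative to DMSO.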

The target of test [19] is human Peroxisome Proliferator-activated Receptor alpha (PPARa), PPARA (gene 5465) (UniProt Q07869). Briefly: ATG_PPARa_TRANS: Attagene TRANS-FACTORIAL HepG2 Assay for human Peroxisome Proliferator-activated Receptor alpha (PPARa) (AID 2283001; active = hit-call score of the fitted dose curve at least 0.9, where 1 is the maximum;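 as to AC50: potency for gain of reporter signal over DMSO so agonist or activator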). The method, boiled down: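 Measures transcriptional activity of an exogenous chimeric PPARa-Gal4 protein in transiently transfected HepG2 cells after 24 h dosing. Reporter mRNA quantified via RT-PCR and capillary electrophoresis; DMSO served as negative control.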

The target in test [20] is Retinoic acid receptor alpha (Homo sapiens) (UniProt P10276). Kind of test: ATG_RARa_TRANS: Attagene TRANS-FACTORIAL HepG2 Assay for human Retinoic Acid Receptor alpha (RARa) (AID 2283005; active = hit-call score of the fitted dose curve at least 0.9, where 1 is the maximum). In outline:
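HepG2 transiently transfected with multiplex GAL4-UAS reporter units including a human RARa–GAL4 chimera; 24 h compound exposure. Reporter mRNA quantified by RT-PCR, 6-FAM labeling and capillary electrophoresis; gain of signal versus DMSO.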

Peroxisome proliferator-activated receptor gamma (Homo sapiens), sequence (P37231 whole entry, looked up, the tested form may be a part): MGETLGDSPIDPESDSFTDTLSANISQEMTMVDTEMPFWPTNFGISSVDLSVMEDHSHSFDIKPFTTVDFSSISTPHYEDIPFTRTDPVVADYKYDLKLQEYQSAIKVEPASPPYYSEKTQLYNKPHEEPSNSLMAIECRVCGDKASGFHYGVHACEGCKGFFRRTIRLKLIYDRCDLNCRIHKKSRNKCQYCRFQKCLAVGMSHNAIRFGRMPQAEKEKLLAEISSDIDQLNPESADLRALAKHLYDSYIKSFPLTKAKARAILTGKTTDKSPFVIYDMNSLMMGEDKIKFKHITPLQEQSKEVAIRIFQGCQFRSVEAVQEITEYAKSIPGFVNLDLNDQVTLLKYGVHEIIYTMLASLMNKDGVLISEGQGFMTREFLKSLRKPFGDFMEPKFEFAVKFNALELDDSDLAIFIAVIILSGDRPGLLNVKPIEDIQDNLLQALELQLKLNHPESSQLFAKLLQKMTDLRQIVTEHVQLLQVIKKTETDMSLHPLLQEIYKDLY
human Retinoic Acid Receptor gamma (RARg), RARG (gene 5916), sequence (P13631 whole entry, looked up, the tested form may be a part): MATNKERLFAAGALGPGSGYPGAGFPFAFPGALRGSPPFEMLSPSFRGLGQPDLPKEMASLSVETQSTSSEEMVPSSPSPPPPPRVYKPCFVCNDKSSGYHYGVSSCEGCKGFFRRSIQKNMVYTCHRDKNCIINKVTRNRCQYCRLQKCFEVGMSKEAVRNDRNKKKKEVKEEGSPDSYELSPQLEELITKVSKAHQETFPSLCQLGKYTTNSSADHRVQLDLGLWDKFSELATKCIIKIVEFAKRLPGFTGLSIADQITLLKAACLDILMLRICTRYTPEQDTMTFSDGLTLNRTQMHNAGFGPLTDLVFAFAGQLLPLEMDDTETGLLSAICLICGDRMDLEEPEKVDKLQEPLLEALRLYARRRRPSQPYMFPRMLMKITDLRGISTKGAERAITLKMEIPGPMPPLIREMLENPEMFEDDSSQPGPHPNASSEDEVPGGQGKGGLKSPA
human Retinoic Acid Receptor beta (RARb), RARB (gene 5915), sequence (P10826 whole entry, looked up, the tested form may be a part): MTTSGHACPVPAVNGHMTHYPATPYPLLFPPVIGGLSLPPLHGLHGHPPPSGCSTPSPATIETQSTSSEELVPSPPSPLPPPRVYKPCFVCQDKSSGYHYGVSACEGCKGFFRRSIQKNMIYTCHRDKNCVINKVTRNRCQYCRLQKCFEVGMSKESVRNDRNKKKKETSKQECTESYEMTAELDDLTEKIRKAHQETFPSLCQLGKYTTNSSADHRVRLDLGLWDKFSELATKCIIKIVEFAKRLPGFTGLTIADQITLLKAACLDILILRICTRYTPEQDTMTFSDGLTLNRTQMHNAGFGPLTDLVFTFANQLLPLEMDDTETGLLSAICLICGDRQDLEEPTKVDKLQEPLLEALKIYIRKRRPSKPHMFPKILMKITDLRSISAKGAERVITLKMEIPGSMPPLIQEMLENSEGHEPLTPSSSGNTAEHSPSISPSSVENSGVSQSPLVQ
human Peroxisome Proliferator-activated Receptor delta (PPARd), PPARD (gene 5467), sequence (Q03181 whole entry, looked up, the tested form may be a part): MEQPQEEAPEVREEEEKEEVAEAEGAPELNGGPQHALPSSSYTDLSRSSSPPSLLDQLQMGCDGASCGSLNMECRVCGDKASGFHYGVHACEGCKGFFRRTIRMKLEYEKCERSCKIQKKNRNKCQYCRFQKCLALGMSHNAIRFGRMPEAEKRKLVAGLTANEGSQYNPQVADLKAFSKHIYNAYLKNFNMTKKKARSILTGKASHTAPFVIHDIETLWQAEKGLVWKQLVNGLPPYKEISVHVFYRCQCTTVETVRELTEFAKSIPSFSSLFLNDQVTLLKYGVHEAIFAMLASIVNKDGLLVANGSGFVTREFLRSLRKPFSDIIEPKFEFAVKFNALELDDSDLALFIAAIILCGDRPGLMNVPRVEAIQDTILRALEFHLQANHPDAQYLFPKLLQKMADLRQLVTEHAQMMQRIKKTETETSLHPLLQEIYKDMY
Cellular tumor antigen p53 (Homo sapiens), sequence (P04637 whole entry, looked up): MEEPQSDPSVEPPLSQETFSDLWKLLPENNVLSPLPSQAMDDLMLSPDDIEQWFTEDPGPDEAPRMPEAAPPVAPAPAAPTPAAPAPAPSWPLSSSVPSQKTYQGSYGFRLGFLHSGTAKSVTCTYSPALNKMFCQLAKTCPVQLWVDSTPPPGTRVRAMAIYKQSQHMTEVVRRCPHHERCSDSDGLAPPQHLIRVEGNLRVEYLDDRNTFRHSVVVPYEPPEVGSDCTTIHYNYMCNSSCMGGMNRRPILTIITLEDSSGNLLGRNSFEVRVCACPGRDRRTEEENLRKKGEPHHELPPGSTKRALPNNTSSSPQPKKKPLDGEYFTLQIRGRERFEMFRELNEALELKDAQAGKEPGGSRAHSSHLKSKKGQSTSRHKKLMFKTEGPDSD
Nuclear receptor subfamily 1 group I member 2 (Homo sapiens), sequence (O75469 whole entry, looked up, the tested form may be a part): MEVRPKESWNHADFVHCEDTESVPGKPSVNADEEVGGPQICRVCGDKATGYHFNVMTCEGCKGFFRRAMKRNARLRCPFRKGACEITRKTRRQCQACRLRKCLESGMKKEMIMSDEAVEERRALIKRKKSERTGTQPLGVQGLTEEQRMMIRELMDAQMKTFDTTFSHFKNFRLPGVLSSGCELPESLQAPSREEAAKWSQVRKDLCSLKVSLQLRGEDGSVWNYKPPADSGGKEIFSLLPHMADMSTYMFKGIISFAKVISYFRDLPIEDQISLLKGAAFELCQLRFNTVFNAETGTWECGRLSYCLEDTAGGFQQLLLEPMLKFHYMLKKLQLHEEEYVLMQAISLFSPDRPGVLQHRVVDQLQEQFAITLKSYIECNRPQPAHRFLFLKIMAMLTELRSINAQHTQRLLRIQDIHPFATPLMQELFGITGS
human Peroxisome Proliferator-activated Receptor alpha (PPARa), PPARA (gene 5465), sequence (Q07869 whole entry, looked up, the tested form may be a part): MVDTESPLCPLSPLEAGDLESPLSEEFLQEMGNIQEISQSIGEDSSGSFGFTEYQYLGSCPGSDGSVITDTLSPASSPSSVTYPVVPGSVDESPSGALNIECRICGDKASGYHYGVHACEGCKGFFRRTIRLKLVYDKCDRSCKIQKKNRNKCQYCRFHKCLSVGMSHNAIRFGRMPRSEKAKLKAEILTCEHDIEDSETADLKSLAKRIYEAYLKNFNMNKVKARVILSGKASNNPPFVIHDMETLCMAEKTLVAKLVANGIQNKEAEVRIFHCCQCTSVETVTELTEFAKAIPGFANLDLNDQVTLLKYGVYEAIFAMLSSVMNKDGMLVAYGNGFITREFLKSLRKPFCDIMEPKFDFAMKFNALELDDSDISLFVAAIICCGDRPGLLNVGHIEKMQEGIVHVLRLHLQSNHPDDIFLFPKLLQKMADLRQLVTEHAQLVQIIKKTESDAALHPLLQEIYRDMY
Myc proto-oncogene protein (Homo sapiens), sequence (P01106 whole entry, looked up, the tested form may be a part): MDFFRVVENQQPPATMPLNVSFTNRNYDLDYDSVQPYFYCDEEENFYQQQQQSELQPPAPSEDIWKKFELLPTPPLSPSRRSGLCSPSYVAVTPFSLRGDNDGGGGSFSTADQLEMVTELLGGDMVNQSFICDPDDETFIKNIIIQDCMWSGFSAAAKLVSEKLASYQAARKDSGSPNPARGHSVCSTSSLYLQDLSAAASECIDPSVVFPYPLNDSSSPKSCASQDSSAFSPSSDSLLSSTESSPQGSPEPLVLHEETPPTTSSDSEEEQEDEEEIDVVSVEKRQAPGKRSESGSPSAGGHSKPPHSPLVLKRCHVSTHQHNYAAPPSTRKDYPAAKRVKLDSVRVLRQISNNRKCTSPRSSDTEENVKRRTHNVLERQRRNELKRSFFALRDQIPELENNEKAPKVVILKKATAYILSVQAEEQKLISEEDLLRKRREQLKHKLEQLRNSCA
human RAR-related Orphan Receptor beta (RORb), RORB (gene 6096), sequence (Q92753 whole entry, looked up, the tested form may be a part): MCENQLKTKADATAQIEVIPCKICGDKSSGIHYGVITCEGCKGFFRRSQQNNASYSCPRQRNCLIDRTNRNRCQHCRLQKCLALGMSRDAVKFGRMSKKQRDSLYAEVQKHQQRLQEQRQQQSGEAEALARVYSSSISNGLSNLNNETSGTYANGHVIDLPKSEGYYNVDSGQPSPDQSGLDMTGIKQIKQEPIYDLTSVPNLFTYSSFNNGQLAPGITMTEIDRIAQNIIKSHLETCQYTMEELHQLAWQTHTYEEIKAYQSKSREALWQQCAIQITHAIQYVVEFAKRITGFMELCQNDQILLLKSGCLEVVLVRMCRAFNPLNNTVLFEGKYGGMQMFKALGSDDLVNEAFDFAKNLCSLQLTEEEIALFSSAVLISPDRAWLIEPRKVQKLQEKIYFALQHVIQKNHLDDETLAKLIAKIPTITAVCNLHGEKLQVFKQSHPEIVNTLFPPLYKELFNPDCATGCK
Retinoic acid receptor alpha (Homo sapiens), sequence (P10276 whole entry, looked up, the tested form may be a part): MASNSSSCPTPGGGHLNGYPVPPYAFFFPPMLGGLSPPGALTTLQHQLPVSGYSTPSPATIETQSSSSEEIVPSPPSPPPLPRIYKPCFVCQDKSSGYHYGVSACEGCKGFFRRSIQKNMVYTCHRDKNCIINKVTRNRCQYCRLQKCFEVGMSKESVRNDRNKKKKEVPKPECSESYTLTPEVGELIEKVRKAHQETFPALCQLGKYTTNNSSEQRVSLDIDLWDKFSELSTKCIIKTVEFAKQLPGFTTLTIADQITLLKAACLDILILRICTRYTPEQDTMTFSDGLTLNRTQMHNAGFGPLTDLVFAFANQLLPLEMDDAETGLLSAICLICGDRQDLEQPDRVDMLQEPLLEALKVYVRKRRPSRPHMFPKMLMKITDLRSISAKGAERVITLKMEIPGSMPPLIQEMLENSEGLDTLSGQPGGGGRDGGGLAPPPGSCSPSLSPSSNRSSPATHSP

For `C=C(C)C(=O)OCC(CC)(COC(=O)C(=C)C)COC(=O)C(=C)C`, the result in test [1], in [2], in [3], in [5], in [6] and in test [7] was inactive. The outcome in [8], in [9], in test [10], in test [11] and in [14] was inactive. Further, the AC50 is 51.4 µM (active) in test [4], 13.9 µM (active) in [12] and 98.5 µM (active) in [13].

`CC1(C)C2=CCCC(C)(C)[C@]23CC[C@H]1C3`: the compound was classed as inactive in [1], in test [2], in test [3], in test [5], in test [6] and in test [7]. Also, the result in test [9], in test [15], in test [11], in [16], in [13] and in test [17] was inactive. The result in [18] was inactive. For the same compound, the AC50 in test [4] is 100 µM (active); in test [8] it was 36.4 µM (active); in test [10] it was 27.3 µM (active); in [12], 31.7 µM (active); in [14] it was 1.31 µM (active).

For `CN(C)C(=S)SC(=S)N(C)C`, the call in test [1], in test [2], in test [3], in [5], in test [6] and in test [7] was inactive. Moreover, the compound was called inactive in test [19], in test [15] and in test [11]. Further, the AC50 in [4] was 22.9 µM (active); in test [8] it was 31.8 µM (active); in test [9], 19.9 µM (active); in [10], 31.4 µM (active); in test [12], 19.9 µM (active); in test [13] it was 20.9 µM (active).

With `Cc1ccc(S(=O)(=O)Oc2ccc(N=Nc3ccc(-c4ccc(N=Nc5c(O)ccc6cc(S(=O)(=O)O)cc(S(=O)(=O)O)c56)c(C)c4)cc3C)cc2)cc1`, the outcome in test [1], in test [2], in test [3], in test [4], in test [5] and in test [6] was inactive. For the same compound, the compound was called inactive in [19], in test [15], in test [16], in test [14] and in test [17]. In [13], the AC50 was 18.3 µM (active).

With `CCC1(c2ccccc2)C(=O)NCNC1=O`, the result in [1], in test [2], in test [3], in [4], in test [5] and in test [6] was inactive.

Turning to `C[C@@H]1CCN(C(=O)[C@H](CCCN=C(N)N)NS(=O)(=O)c2cccc3c2NC[C@H](C)C3)[C@@H](C(=O)O)C1`, the result in test [1], in test [2], in test [3], in test [4], in test [5] and in [6] was inactive. Besides, the result in test [7], in [8], in test [9], in [10], in test [11] and in [16] was inactive. In addition, the result in test [12], in test [13] and in test [17] was inactive.

Consider `NCCNc1cccc2ccccc12`, for which the AC50 in test [1] is 178 µM (active); in test [2], 168 µM (active); in test [5], 176 µM (active); in [6], 50.9 µM (active); in test [19], 150 µM (active); in test [13], 125 µM (active). Besides, the outcome in test [3], in test [4], in [15], in test [16], in [20] and in test [14] was inactive. In test [17], the call was inactive.

For `COc1cccc(OC)c1O`, the call in test [1], in [2], in test [3], in test [4], in test [5] and in [6] was inactive.

Consider `O=C1OC[C@H](Cc2cccc(O)c2)[C@H]1Cc1cccc(O)c1`, for which the compound was classed as inactive in test [1], in test [2], in test [3], in [4], in test [5] and in test [6]. In addition, the outcome in test [7], in test [8], in test [9], in [10], in [15] and in test [11] was inactive. The outcome in test [12], in test [13], in test [17] and in test [18] was inactive. Besides, the AC50 in test [14] was 7.35 µM (active).
